Compound activity as filed in PubChem.
Hits are enriched below; roughly 9.2% of the tested compounds scored in any of these assays.
FLuc modulator = inhibits or activates purified firefly luciferase, miR-21 counter-screen | Potency, µM (highest dose often 57.5 µM), most hits filed as inhibitors | purified FLuc, Km substrates, luminescence inhibition | hit rate 6.9% among 360,000 | AID 588342 | P08659; also: nearly all actives have a fitted effect of over 55% in size
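Purified P. pyralis luciferase (10nM final) with 10uM D-luciferin and 10uM ATP (Km levels) in 50mM Tris acetate pH 7.5, 10mM Mg acetate, 0.01% Tween-20, 0.05% BSA; qHTS 6-point titration, ~60 µM downward; luminescence read.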
SMN2 splice enh = increases expression of the SMN2 splice variant; HEK293 SMN2-luciferase splicing reporter, luminescence, 30-36 h; Potency, µM (top dose mostly 46.1 µM), usual class: activators; hit rate 2.8% among 210,000; also: nearly all actives have a fitted effect of over 55% in size
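HEK293 cells carry an SMN2 […]–luciferase reporter in which exon 7 inclusion puts luciferase in frame. Cells were plated 10-12 h before compound addition, then incubated 30-36 h at 37C. ONE-Glo luminescence was read; sodium butyrate at 4.5 mM final served as control.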
Rab9 prom act = Rab9 promoter activation; Huh7 Rab9 promoter-luciferase reporter, luminescence, 24 h; Potency, µM (doses to about 9.22 µM), actives largely listed as activators; hit rate 2.8% among 320,000; AID 485297; also: nearly all actives have a fitted effect of over 60% in size
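Luminescence read-out: Huh7 cells stably expressing Rab9-luciferase, treated 24 h with compound at 37 °C, then lysed with luciferase reagent for 10 min at ambient before reading.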
NPC1 prom act = activates the NPC1 promoter; Huh7 NPC1 promoter luciferase reporter, 24 h; Potency, µM (doses to about 9.22 µM), most hits filed as activators; hit rate 2.4% among 320,000; also: nearly all actives have a fitted effect of over 60% in size
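Compounds in DMSO were transferred onto Huh7 NPC1-luciferase reporter cells pre-incubated 2 h; after 24 h at 37 °C, Amplite reagent was dispensed and luminescence recorded 10 min later.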
ELG1 DNA repair = blocks ELG1-dependent DNA repair in HEK293T cells. AID 504467. hit rate 2.3% among 330,000. HEK293T ELG1-luciferase reporter, luminescence, 16 h; DNA damage induced by 5-fluorouridine. Potency, µM (doses to about 46.1 µM), actives largely listed as inhibitors; also: nearly all actives have a fitted effect of over 55% in size
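HEK293T cells expressing luciferase-tagged ELG1 (2,000/well) received 5-Fluorouridine plus compound or DMSO for 16 hr at 37 °C. Luciferase was read by ONE-Glo luminescence after 30 min at room temperature.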
ELG1 genotoxic = genotoxicity induction in ELG1-luciferase HEK293T cells; hit rate 1.3% among 330,000; HEK293T ELG1-luciferase reporter, luminescence, 16 h; Potency, µM (series often up to 46 µM), actives largely listed as activators; also: nearly all actives have a fitted effect of over 60% in size
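HEK293T cells expressing luciferase-tagged ELG1 were treated with compound or DMSO for 16 hr at 37°C. Luciferase activity was then read after 30 min with ONE-Glo at room temperature; rising signal flags genetic stress.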
ELG1 FLuc counter = luciferase inhibition in cell-free luciferin readout for ELG1 hits; hit rate 3% among 350; cell-free firefly luciferase luminescence counter-screen, ViewLux; shares compounds with ELG1 DNA repair; Potency, µM (titrated, usually from 46.1 µM), most hits filed as inhibitors
ELG1 Luc conf = human ELG1 repair inhibition, luciferase-tagged ELG1 confirmation; shares compounds with ELG1 DNA repair; HEK293T ELG1-luciferase levels, luminescence; cells co-treated with 5-fluorouridine; Potency, µM (top dose mostly 46.1 µM), hits mostly inhibitors; hit rate 68% among 670; also: nearly all actives have a fitted effect of over 55% in size
Target sequence (Q96QE3 whole entry, looked up): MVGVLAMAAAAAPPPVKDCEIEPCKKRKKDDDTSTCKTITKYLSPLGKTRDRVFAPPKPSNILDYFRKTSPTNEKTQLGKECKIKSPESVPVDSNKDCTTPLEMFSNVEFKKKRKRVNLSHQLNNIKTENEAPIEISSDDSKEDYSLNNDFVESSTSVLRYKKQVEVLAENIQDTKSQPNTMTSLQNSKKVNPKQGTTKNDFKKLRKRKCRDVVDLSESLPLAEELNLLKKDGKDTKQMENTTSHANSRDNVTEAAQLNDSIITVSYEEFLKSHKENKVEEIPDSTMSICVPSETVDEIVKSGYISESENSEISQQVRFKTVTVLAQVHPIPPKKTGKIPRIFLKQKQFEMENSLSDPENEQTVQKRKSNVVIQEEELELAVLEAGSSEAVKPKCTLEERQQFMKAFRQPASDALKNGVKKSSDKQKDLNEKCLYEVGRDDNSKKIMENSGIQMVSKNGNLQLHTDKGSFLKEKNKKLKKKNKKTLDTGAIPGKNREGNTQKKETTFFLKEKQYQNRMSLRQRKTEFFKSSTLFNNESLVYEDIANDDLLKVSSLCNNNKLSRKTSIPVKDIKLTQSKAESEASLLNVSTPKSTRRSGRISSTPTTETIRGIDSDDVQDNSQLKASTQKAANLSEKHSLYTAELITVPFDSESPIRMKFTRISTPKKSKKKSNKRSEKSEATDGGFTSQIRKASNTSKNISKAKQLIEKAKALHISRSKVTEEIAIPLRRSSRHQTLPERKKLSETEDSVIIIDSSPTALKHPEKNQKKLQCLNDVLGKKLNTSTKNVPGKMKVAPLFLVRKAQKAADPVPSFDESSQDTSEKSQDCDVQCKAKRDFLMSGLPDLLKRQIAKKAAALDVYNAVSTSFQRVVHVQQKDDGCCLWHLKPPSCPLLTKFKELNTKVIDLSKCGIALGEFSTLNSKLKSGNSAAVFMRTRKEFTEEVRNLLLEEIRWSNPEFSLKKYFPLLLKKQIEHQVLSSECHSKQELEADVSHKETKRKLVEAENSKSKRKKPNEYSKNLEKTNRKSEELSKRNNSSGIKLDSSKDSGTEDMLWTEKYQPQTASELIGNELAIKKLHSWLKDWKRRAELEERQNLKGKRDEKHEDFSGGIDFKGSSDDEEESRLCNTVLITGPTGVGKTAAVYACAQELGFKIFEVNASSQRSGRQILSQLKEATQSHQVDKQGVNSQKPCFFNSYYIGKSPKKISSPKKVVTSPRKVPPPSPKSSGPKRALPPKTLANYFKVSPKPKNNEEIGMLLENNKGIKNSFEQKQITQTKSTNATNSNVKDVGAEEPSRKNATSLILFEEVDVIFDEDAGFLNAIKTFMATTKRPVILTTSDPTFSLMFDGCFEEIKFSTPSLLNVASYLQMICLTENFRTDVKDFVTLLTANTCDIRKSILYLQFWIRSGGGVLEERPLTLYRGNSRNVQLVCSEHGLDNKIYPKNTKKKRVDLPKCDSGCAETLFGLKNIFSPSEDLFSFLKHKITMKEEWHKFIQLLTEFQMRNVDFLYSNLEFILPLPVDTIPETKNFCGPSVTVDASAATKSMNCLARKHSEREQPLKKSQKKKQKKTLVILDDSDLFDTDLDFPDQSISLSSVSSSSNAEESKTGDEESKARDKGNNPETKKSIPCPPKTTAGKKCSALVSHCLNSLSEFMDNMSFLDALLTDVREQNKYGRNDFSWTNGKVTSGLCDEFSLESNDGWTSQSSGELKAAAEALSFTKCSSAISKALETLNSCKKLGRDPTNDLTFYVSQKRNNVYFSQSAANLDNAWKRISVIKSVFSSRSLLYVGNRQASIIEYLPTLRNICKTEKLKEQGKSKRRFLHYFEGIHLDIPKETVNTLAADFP
ELG1 MMS Luc = inhibits ELG1-dependent repair under MMS stimulation in HEK293T cells; shares compounds with ELG1 DNA repair; HEK293T luciferase-tagged ELG1 level, MMS stimulated; hit rate 53% among 670; Potency, µM (doses to about 46.1 µM), most hits filed as inhibitors; also: nearly all actives have a fitted effect of over 60% in size
ELG1 5FU viab = confirmation of ELG1 repair inhibitors: viability with 5FU; shares compounds with ELG1 DNA repair; cell viability with 5-FU, ELG1-dependent repair; Potency, µM (titrated, usually from 46.1 µM), usual class: cytotoxic; 670 tested, under 10 active; AID 624250;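 also: ELG1-luc HEK293T cells cotreated with 5-fluorouridine at 10 µM final; viability measured 16 h after compound addition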
ELG1 MMS viab = confirmation of ELG1 repair inhibitors: viability with MMS | shares compounds with ELG1 DNA repair | Cell viability with MMS, ELG1-dependent DNA repair | Potency, µM (doses to about 46.1 µM), hits mostly cytotoxic | hit rate 33% among 670 | AID 624251;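 also: ELG1-luc HEK293T cells co-treated with 10 µM MMS; viability read 16 h after compound addition; nearly all actives have a fitted effect of over 60% in size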
ELG1 unstim viab = unstimulated viability counter-screen for ELG1 repair hits; shares compounds with ELG1 DNA repair; cell viability counter-screen, unstimulated, luminescence; Potency, µM (highest dose often 45.9 µM), usual class: cytotoxic; hit rate 8% among 900; AID 624252;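 also: compound exposure lasted 16 hours before reading; nearly all actives have a fitted effect of over 55% in size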
FLuc enzyme = firefly luciferase inhibition counter-screen. Potency, µM (series often up to 57.5 µM), most hits filed as inhibitors. purified firefly luciferase, luminescence counter-screen. shares compounds with ELG1 DNA repair. hit rate 10% among 350
Large screens that a line does not name were inactive (follow-up assays come after a bar, where shown). Calls follow the shape of the dose curve; as a rule, active = well fitted curve in the direction sought with a large enough effect; inconclusive = small, poorly fitted or top-dose-only effect, or another doubt; inactive = no such curve, though single readings can be large; an effect the other way counts as inactive or inconclusive.

CCOP(=O)(OCC)C(Nc1cccc([N+](=O)[O-])c1)c1ccc(OC)cc1 (stereo unspecified)	ELG1 DNA repair inconclusive (no result: SMN2 splice enh)
CC1(C)Cc2c(c(N3CCOCC3)nc3sc4c(NCc5ccccc5)nnnc4c23)CS1	ELG1 DNA repair 13µM | ELG1 FLuc counter inactive | ELG1 Luc conf 2.5µM | ELG1 MMS Luc inactive | ELG1 5FU viab inconclusive | ELG1 MMS viab inactive | ELG1 unstim viab inactive | FLuc enzyme inactive
Cc1c(C(=O)N2CCC(Cc3ccccc3)CC2)sc2ncnc(N3CCC(C)CC3)c12	none | ELG1 FLuc counter inactive | ELG1 Luc conf 16µM | ELG1 MMS Luc inconclusive | ELG1 5FU viab inactive | ELG1 MMS viab inactive | ELG1 unstim viab inactive | FLuc enzyme inactive
C[C@@H]1C[C@H]2OC(=O)C3(CO3)[C@H]2[C@H](O)[C@]2(C)C(=O)C3OC3[C@@H]12 (stereo partly specified)	ELG1 DNA repair inconclusive (no result: SMN2 splice enh)
C=C1C(=O)O[C@@H]2C[C@@H](C)[C@@H]3C=CC(=O)[C@@]3(C)[C@@H](O)[C@H]12	ELG1 DNA repair 4.1µM (no result: ELG1 genotoxic) | ELG1 FLuc counter inconclusive | ELG1 Luc conf inconclusive | ELG1 MMS Luc 0.0045µM | ELG1 5FU viab inconclusive | ELG1 MMS viab 0.0056µM | ELG1 unstim viab 2.8µM | FLuc enzyme 7.3µM
O=C(Nc1cc(C(F)(F)F)cc(C(F)(F)F)c1)c1cc(Cl)ccc1O	none (no result: FLuc modulator, SMN2 splice enh, Rab9 prom act, NPC1 prom act, ELG1 DNA repair, ELG1 genotoxic) | ELG1 FLuc counter inconclusive | ELG1 Luc conf 0.71µM | ELG1 MMS Luc 0.35µM | ELG1 5FU viab inconclusive | ELG1 MMS viab 0.4µM | ELG1 unstim viab inconclusive | FLuc enzyme inactive
CN[C@@H]1C[C@@]2(C)O[C@@H]([C@@H]1OC)n1c3ccccc3c3c4c(c5c6ccccc6n2c5c31)C(=O)NC4	none (no result: FLuc modulator, SMN2 splice enh, Rab9 prom act, NPC1 prom act, ELG1 DNA repair, ELG1 genotoxic) | ELG1 FLuc counter 0.71µM | ELG1 Luc conf 0.5µM | ELG1 MMS Luc 0.32µM | ELG1 5FU viab 11µM | ELG1 MMS viab 1µM | ELG1 unstim viab 5µM | FLuc enzyme inactive
COc1ccc(C(Nc2ccccc2)P(=O)(Oc2ccccc2)Oc2ccccc2)cc1 (stereo unspecified)	ELG1 DNA repair inconclusive | ELG1 FLuc counter inactive | ELG1 Luc conf 7.1µM | ELG1 MMS Luc inconclusive | ELG1 5FU viab inconclusive | ELG1 MMS viab inconclusive | ELG1 unstim viab inconclusive | FLuc enzyme inactive
Oc1cc2c(cc1O)[C@H]1c3ccccc3CN[C@H]1CC2	none (no result: FLuc modulator, Rab9 prom act, NPC1 prom act, ELG1 DNA repair, ELG1 genotoxic)
